# Measurements: PMC7862700, “An all-to-all approach to the identification of sequence-specific readers for epigenetic DNA modifications on cytosine”
# Tests used:
# Assay in all cases: DAPPL (digital affinity profiling via proximity ligation, sequencing); 10 mM Tris-HCl pH 7.5, 50 mM NaCl, 1 mM DTT, 4% glycerol, room temperature, 30 min; GST-TFs on glutathione beads, 16-mer random dsDNA library, 0.1% formaldehyde crosslink after washing; high values mean tight binding
# Settings in all cases: protein: recombinant; tags: N-terminal GST; dsDNA, one strand shown
# FLI1 = biological target: T1, FLI1 (Homo sapiens, UniProt Q01543 1-452)
# T1 sequence: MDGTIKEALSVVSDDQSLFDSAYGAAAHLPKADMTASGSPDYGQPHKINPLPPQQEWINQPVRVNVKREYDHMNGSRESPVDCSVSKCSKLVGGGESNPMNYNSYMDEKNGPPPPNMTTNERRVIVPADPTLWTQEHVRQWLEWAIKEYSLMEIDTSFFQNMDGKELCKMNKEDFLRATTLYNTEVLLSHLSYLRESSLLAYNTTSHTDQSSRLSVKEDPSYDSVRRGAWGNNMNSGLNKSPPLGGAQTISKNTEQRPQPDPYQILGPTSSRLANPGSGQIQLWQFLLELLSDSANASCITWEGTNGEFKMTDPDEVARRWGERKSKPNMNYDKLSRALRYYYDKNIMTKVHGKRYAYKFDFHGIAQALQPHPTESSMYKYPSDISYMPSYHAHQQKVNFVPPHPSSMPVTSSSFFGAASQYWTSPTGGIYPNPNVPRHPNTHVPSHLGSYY
# Outline: (§1)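 In yeast, human transcription factors were expressed with a GST fusion, then pulled down on glutathione beads and given DNA barcodes. Pooled with a tag-only sample, they were exposed to 200 nmole of a 16-mer random double-stranded DNA library (Tris/NaCl/DTT/glycerol buffer, room temperature, 30 min), washed, crosslinked with 0.1% formaldehyde, proximity-ligated using BsaI/T4 ligase for 1 h at 37 °C, PCR-amplified and read on an Illumina NextSeq500. Each hexamer's frequency of reads for a factor, divided by the matching frequency for the tag-only sample, gives the binding signal.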
# ELK1 = biological target: T2, ELK1 (Homo sapiens, UniProt P19419 1-428)
# T2 sequence: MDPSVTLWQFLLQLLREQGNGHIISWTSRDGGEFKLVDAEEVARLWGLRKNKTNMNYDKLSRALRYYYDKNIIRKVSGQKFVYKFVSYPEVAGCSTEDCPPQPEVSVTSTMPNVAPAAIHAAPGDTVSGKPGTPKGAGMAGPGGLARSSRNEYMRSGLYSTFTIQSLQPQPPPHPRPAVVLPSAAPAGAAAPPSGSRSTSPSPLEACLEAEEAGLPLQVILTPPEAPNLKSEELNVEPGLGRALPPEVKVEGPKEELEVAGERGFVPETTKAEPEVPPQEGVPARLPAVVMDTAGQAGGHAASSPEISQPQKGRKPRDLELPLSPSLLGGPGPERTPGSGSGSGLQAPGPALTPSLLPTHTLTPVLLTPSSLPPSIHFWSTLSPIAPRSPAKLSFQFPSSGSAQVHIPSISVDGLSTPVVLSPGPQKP
# Outline: as §1
# GABPA = biological target: T3, GABPA (Homo sapiens, UniProt Q06546 1-454)
# T3 sequence: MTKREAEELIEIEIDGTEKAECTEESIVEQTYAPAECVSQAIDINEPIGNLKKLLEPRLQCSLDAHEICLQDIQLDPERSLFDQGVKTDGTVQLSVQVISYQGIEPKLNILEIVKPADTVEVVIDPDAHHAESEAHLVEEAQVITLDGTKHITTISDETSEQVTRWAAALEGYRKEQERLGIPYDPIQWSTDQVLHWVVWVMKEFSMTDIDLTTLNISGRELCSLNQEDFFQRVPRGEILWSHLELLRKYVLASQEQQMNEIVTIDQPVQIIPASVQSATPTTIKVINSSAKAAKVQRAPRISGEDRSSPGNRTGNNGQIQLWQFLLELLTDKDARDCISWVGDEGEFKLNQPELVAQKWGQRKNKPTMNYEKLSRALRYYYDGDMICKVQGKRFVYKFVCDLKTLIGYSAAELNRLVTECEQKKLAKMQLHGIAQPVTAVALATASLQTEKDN
# Outline: as §1
# ERG = biological target: T4, ERG (Homo sapiens, UniProt P11308 1-479)
# T4 sequence: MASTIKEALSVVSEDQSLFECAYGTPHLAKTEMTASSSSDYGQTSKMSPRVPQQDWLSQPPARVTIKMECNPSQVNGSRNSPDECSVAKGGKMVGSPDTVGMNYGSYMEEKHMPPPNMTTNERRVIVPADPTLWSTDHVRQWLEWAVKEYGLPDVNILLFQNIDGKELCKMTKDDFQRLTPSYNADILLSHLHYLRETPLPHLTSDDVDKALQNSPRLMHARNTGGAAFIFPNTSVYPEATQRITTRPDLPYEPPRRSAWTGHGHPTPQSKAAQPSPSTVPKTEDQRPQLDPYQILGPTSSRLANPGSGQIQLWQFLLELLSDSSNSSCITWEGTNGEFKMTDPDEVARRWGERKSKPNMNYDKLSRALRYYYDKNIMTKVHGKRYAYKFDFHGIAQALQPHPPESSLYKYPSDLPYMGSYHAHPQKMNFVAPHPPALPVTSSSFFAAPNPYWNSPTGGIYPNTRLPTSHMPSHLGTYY
# Outline: as §1
# ELF1 = ELF1 (Homo sapiens, UniProt P32519 1-619)
# Outline: as §1
# EHF = biological target: T5, EHF (Homo sapiens, UniProt Q9NZC4 1-300)
# T5 sequence: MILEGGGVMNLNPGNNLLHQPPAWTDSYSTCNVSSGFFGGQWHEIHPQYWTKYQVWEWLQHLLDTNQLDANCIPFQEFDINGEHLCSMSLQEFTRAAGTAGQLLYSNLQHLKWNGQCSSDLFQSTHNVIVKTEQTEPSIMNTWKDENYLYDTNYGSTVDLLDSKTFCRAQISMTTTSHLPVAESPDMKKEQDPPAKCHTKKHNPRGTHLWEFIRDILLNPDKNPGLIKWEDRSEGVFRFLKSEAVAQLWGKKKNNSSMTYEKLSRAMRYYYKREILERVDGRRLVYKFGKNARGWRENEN
# Outline: as §1
# SPI1 = SPI1 (Homo sapiens, UniProt P17947 1-270)
# Outline: as §1
# SPIB = SPIB (Homo sapiens, UniProt Q01892 1-262)
# Outline: as §1
# ELK3 = biological target: T6, ELK3 (Homo sapiens, UniProt P41970 1-407)
# T6 sequence: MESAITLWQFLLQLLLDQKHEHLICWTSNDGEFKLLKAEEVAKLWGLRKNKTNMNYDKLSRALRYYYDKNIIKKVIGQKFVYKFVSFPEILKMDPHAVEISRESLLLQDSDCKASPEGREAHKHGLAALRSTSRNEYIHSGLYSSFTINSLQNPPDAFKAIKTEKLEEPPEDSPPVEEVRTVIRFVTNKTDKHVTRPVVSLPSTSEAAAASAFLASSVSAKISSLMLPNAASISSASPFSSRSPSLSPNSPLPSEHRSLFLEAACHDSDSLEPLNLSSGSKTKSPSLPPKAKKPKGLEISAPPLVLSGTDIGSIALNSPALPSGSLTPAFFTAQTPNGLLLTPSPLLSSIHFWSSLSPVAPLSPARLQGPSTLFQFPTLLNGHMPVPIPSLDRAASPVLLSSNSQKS
# Outline: as §1
# Sequence of ELF1 (P32519 whole entry): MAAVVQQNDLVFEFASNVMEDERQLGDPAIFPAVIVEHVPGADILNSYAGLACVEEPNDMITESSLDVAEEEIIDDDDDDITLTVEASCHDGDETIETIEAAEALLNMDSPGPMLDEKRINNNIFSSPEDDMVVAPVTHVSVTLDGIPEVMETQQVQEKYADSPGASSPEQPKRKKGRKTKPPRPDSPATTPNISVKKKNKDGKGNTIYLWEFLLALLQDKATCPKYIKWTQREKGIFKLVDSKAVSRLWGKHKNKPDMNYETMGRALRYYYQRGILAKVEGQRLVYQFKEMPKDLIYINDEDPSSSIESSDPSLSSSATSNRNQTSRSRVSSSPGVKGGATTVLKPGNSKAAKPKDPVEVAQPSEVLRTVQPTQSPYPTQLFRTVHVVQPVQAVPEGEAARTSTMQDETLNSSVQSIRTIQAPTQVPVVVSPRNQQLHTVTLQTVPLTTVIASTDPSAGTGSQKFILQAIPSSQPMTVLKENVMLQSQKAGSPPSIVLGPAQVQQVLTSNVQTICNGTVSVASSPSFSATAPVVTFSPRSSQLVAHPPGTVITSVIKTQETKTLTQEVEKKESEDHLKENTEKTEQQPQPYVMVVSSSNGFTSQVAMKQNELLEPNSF
# Sequence of SPIB (Q01892 whole entry): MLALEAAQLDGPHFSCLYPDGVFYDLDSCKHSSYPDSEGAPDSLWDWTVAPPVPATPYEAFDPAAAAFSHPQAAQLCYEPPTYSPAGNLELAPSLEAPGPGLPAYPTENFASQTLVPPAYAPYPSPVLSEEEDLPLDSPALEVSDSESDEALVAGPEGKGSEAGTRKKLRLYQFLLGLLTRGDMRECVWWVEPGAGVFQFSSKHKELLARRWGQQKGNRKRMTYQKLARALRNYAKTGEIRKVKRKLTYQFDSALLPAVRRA
sequence,measurement,setting,value
ACGTTC,binding signal,FLI1,"1.31 fold enrichment (6-mer frequency, TF over GST control)"
same,binding signal,ELK1,"1.45 fold enrichment (6-mer frequency, TF over GST control)"
same,binding signal,GABPA,"1.33 fold enrichment (6-mer frequency, TF over GST control)"
same,binding signal,ERG,"1.39 fold enrichment (6-mer frequency, TF over GST control)"
same,binding signal,ELF1,"1.4 fold enrichment (6-mer frequency, TF over GST control)"
same,binding signal,EHF,"1.3 fold enrichment (6-mer frequency, TF over GST control)"
same,binding signal,SPI1,"1.29 fold enrichment (6-mer frequency, TF over GST control)"
same,binding signal,SPIB,"1.37 fold enrichment (6-mer frequency, TF over GST control)"
same,binding signal,ELK3,"1.38 fold enrichment (6-mer frequency, TF over GST control)"
